# HSF-1 act – increases HSF-1 driven luciferase reporter signal | activation, % at 9 µM | NIH3T3-HGL HSF-1 luciferase reporter, MG132, 8 h; 100% = twice DMSO control signal | 300,000 compounds, 1.7% hits;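 active = mean replicate activation of at least 50% with a set share of replicates each reaching 50%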
# GAA850 FXN act – activators of GAA850 frataxin (FXN) promoter | HEK293 lucGAA850 FXN promoter luciferase reporter, 24 h; percent of 10 µM SAHA response | activation, % at 6 µM | 360,000 compounds, 0.56% hits | AID 540364;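 active = activation above the average of all compounds screened plus 3 SD, cutoff fixed separately per campaign, cut at about 7.5% in these data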
# HSF1 inhib – HSF1 inhibition; NIH3T3-HGL HSE-luciferase, MG132-induced, luminescence 8 h; active compounds read low; activity change, negative = inhibition, % at 7.5 µM (by protocol); 300,000 compounds, 0.77% hits;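 active = more than half of replicate wells show activity change below -50%, luminescence cut by over half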;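 note: luciferase reports HSF-1 transcriptional activity via heat shock element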
# AHR activator – human AHR activation; activation, % at 5 µM; 320,000 compounds, 2.5% hits; AHR-responsive luciferase reporter cells, luminescence; AID 2796; P35869; in the data active = activation above about 47%
# Numbers stand for hits; - = inactive; ? = inconclusive; . = not tested or not shown. Hits are enriched below; roughly 4.6% of the tested compounds scored in any of these assays.
SMILES,HSF-1 act,GAA850 FXN act,HSF1 inhib,AHR activator
C[C@@H]1CN([C@H](C)CO)C(=O)c2cc(NC(=O)Nc3ccc(F)cc3)ccc2O[C@@H](C)CCCCO[C@H]1CN(C)Cc1ccc(C(=O)O)cc1,.,-,.,.
CCOc1cccc(/C=N/NC(=O)c2cc(C3CC3)[nH]n2)c1O,-,-,-,53
O=C(O)CC1=C(Nc2ccccc2)C(=O)N(c2ccccc2)C1c1ccc(F)cc1 (centres undefined),-,-,-,-
CCNc1ccc(S(=O)(=O)N(C)C)cc1NCC(=O)Nc1ccccc1Br,115.4,-,-,-
C=C(C(=O)c1ccccc1)C(C(=C)C(=O)c1ccccc1)c1ccc(OC)cc1,143,-,-,-
COc1ccccc1N1CCN(C2CCCN(C(=O)CN3CCCCC3=O)C2)CC1 (centres undefined),-,-,-,-
CNC(=O)CSc1nccn1Cc1ccc(Cl)cc1,-,-,-,-
Cn1c(CCN2CCN(c3ccccc3)CC2)nc2cc(NC(=O)c3ccco3)ccc21,128,-,-,-
COc1ccc(-c2noc(-c3ccoc3C)n2)cc1,?,-,-,-
CN=C1S/C(=C\c2cc(C)n(-c3ccccc3F)c2C)C(=O)N1C,-,-,-82,-
Cc1cccc(N/C(N)=N/c2nc(C(F)(F)F)cc(C(F)(F)F)n2)c1,-,-,-,68.5
O=C(O)CN1C(=O)/C(=C2\C(=O)N(Cc3ccccc3Cl)c3ccccc32)SC1=S,-,-,-,60.1
c1ccc(SCc2nc3ccccc3[nH]2)cc1,-,-,-,-
Fc1ccc2[nH]c3c(N4CCc5ccccc5C4)ncnc3c2c1,-,-,-,-
Cc1cc(Cl)ccc1OCC(=O)NCc1ccncc1,-,-,-,-
c1ccc2oc(SCc3nc4ccccc4s3)nc2c1,67,-,-,-
CN(C)S(=O)(=O)c1cc(NC(=O)c2ccc(-n3ccnc3)c([N+](=O)[O-])c2)ccc1Cl,-,-,-,53
C=CCOc1ccc(C(=O)/C=C2/C(=O)Nc3ccccc32)cc1,-,-,-,-
CCn1ncc(Br)c1C(=O)Nc1ccc(F)cc1F,-,-,-,-
N#C/C(=C\c1ccco1)c1nc2ccccc2s1,80,-,-,-
O=C(/C=C/c1cccs1)c1cc(Br)ccc1OC(=O)N1CCOCC1,-,-,-,52.9
COc1ccc(OCC(=O)N2CCN(c3cccc(C(F)(F)F)c3)CC2)cc1,-,-,-87,-
Cc1c(Cl)cccc1NC(=O)c1cccc(OC(F)F)c1,-,-,-71.5,-
Cc1ccc(-c2csc3ncnc(Nc4ccc(N5CCOCC5)cc4)c23)cc1,-,-,-,78
CCOc1cc(/C=N/NC(=O)Cn2nc([N+](=O)[O-])cc2C)cc(Br)c1OCc1ccccc1C,70.7,-,-,-
SMILES,HSF-1 act,GAA850 FXN act,HSF1 inhib,AHR activator
Cc1ccc(Cn2c(Sc3ncccn3)nc3c2c(=O)[nH]c(=O)n3C)cc1,-,-,-65,-
N#Cc1cc2c(nc1SCc1nc3ccccc3[nH]1)CCC2,-,.,-,-
S=C(Nc1ccccc1)N1CCCCCC1,55,-,-,-
NC(=O)C1CCN(C2=C(Cl)C(=O)c3ccccc3C2=O)CC1,74.6,-,-,-
COc1ccccc1CC(=O)c1ccc(OCc2ccccc2)cc1,-,-,-,48
O=C(c1ccc(Br)o1)N1CCN(c2ccc3nnc(-c4ccc(F)cc4)n3n2)CC1,-,-,-,47.2
O=C(NCc1cccnc1)c1ccc2c(c1)N(Cc1ccccc1)CCS2,-,-,-,-
COC(=O)N/N=C\c1ccccc1OC/C=C/c1ccccc1,-,-,-,.
Cc1nc([N+](=O)[O-])c(Br)n1CC(=O)c1cccc([N+](=O)[O-])c1,101.9,-,-,-
O=C(/C=C/c1ccco1)NC(=S)Nc1nc(-c2ccc3ccccc3c2)cs1,136,-,-,-
Cc1ccc(-n2cc(CN3CCN(c4ccccn4)CC3)c(-c3ccc(F)cc3)n2)cc1,-,-,-,-
COc1ccc(C(=O)Nc2ccc3c(c2)Cc2ccccc2-3)cc1,-,-,-,-
CCOc1ccccc1-c1nc(-c2ccncc2)no1,-,-,-,48
O=C(N/N=C/c1ccco1)c1cccc(S(=O)(=O)Nc2ccccc2Cl)c1,-,-,-,-
COc1ccc(S(=O)(=O)N(CC(=O)NCC2CCCO2)Cc2ccccc2)cc1C (centres undefined),-,-,-,-
Cc1nn(Cc2ccccc2Cl)c(C)c1NC(=O)c1noc(C(C)C)c1[N+](=O)[O-],-,-,-,-
Cc1oc(-c2ccc3c(c2)OCCO3)cc1C(=O)NCC(=O)O,-,-,-,-
CC(NC(=O)C(=O)N1CCCCC1)C(c1cccs1)N1CCN(c2ccccc2F)CC1 (centres undefined),-,-,-,-
Cc1ccc(OCc2cc(C(=O)N(C)CCc3ccccn3)no2)cc1C,-,-,-,-
CCCCCC(=O)Nc1nc(C)c(-c2csc(Nc3ccccc3OCC)n2)s1,-,-,-,67
Fc1ccc(OCc2nnc(-c3ccccc3Br)o2)c(Cl)c1,68,-,-,-
CN1C(C(=O)Nc2cccc(O)c2)=CC(c2cccs2)=NS1(=O)=O,-,-,-,-
COc1ccc2c(c1)CCc1sc(NC(=O)c3ccco3)nc1-2,-,-,-,-
Cc1noc(C)c1C(=O)Nc1ccc2c(c1)CCC2,-,-,-,-
O=C(Nc1sc2c(c1C(=O)O)CCC2)c1cccs1,-,-,-,-
SMILES,HSF-1 act,GAA850 FXN act,HSF1 inhib,AHR activator
COc1ccc2c(c1)Cc1sc(NC(=O)c3ccco3)nc1-2,77,-,-,-
COc1ccc(CNn2c(C)nc3ccccc3c2=O)cc1,-,-,-,70
CCOc1ccc(S(=O)(=O)c2c(C(=O)c3ccccc3)cnc3cc4c(cc23)OCCO4)cc1,68,-,-,-
CCN1CCSc2ccc(C(=O)NCc3cccc(F)c3)cc21,-,-,-,-
Cc1ccc(NC(=S)Nc2ccc(S(=O)(=O)Nc3ncccn3)cc2)cc1Cl,-,.,-,-
CNC(=S)N(CCc1c(C)[nH]c2ccc(OC)cc12)Cc1cc(OC)c(OC)c(OC)c1,-,-,-,-
CC(C)c1ccc(/C=C/C(=O)N2CCc3ccccc3C2)cc1,-,-,-,-
O=C(NCc1nnc(SCc2ccccc2)n1-c1ccccc1)C12CC3CC(CC(C3)C1)C2,90,-,-,-
COc1ccccc1NC(=O)N1CCN(C(=O)Nc2ccccc2OC)CC1,-,-,-,-
O=C(COC(=O)CCc1nc2ccccc2c(=O)[nH]1)Nc1c(Cl)cccc1C(F)(F)F,-,-,-70,-
COc1cc2c(O)cc(C(=O)O)c(-c3cc(OC)c(OC)c(OC)c3)c2cc1OC,.,-,.,.
O=C(NC(=S)N1CCOCC1)c1ccc([N+](=O)[O-])cc1,-,-,-,-

# Screening results (PubChem)
